Experimental findings from PubChem BioAssay AID1508615 (Milbrandt Lab, Department of Genetics, Washington …, 2020) are described below.

In all, about 1,600 compounds went through this assay and about 20 (1%) were called active. This excerpt belongs to a sample that is enriched for actives. A number with no mark means an inactive call.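 The calls were made as follows: active = ratio of uncleaved NAD to its breakdown product ADP-ribose above 4, meaning the enzyme was inhibited; inactive = the rest.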

NAD(+) hydrolase SARM1 (Homo sapiens), sequence (Q6SZW1 whole entry, looked up): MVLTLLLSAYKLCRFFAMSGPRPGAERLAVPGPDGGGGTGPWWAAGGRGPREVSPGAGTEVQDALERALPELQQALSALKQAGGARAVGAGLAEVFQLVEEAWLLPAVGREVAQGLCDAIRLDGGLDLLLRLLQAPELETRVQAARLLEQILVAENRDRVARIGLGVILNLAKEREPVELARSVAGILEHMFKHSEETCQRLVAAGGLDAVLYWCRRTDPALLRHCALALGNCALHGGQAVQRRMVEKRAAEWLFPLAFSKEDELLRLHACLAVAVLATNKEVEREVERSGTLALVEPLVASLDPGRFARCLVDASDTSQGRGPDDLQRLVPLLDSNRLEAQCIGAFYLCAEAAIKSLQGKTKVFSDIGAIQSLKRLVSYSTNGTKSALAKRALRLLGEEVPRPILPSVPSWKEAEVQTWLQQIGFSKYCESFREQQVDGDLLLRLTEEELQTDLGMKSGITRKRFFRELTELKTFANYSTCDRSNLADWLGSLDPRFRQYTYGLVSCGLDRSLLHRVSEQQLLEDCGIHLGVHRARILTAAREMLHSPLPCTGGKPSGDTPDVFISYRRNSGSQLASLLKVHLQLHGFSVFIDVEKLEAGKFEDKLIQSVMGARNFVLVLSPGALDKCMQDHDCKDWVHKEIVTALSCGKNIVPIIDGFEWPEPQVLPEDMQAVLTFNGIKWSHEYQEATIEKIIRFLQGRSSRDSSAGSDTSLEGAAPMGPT

The assay addresses NAD(+) hydrolase SARM1 (Homo sapiens) (UniProt Q6SZW1). Briefly: inhibition of SAM-TIR NAD hydrolysis to ADPR – cell lysate, HPLC readout, primary screen (AID 1508615).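 Also: substrate NAD at 5 µM with 60 min at 37 °C.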 As to conditions: HEK293T SAM-TIR lysate, NAD/ADPR ratio by HPLC; at 5 µM; hits give high values.
On to `c1ccc2c(c1)cnc1ccccc12`, for which the NAD/ADPR ratio was 3.

Consider `COc1cc(CC(=O)C(=O)O)oc(=O)c1`, for which the NAD/ADPR ratio is 3.

On to `Cc1nc(Nc2ccc(F)cc2)nc(Nc2ccc(F)cc2)c1[N+](=O)[O-]`, for which the NAD/ADPR ratio was 3.

Take `CCOC(=O)c1c[nH][nH]c1=O`: the NAD/ADPR ratio is 3.

As to `S=C(Sc1ccc(Cl)cc1)Sc1ccc(Cl)cc1`, the NAD/ADPR ratio is 3.

For the molecule `C(=C\c1ccccn1)/c1ccccn1`, the NAD/ADPR ratio was 3.

Take `O=c1[nH]c(C(F)(F)C(F)(F)C(F)(F)F)no1`: the NAD/ADPR ratio is 3.

As to `CC(C)(C)NC1=NCCNC(c2ccccc2)=C1`, the NAD/ADPR ratio is 3.

For `CCCCOP(=O)(OCCCC)C1(C)CC(=O)CC(C)(C)C1` (stereo unspecified), the NAD/ADPR ratio was 3.

Turning to `CC1=C(C#N)C(C)(C)C(C#N)=C(C)N1`, the NAD/ADPR ratio was 3.

In the case of `CN(C)C(=O)c1cccc(COc2ccc(N3C(N)=NC(N)=NC3(C)C)cc2Cl)c1`, the NAD/ADPR ratio is 3.

In the case of `CC(O)c1nc2c(c(=O)n(C)c(=O)n2C)n1C` (stereo unspecified), the NAD/ADPR ratio was 3.

As for `CN1C(=O)CC2(C)C1=CCc1scnc12` (stereo unspecified), the NAD/ADPR ratio was 3.

`Clc1nc(NCCc2ccccc2)c2cn[nH]c2n1`: the NAD/ADPR ratio is 2.8.

As for `CSC1=NC=C(C#N)C2=NC(c3ccc(Cl)cc3)NN12` (stereo unspecified), the NAD/ADPR ratio was 3.

On to `Cc1nnc(Cc2ccccc2)c2n[nH]c(C)c12`, for which the NAD/ADPR ratio is 3.

On to `COc1cccc(NC(=S)Nc2ccc(O)cc2)c1`, for which the NAD/ADPR ratio is 3.

For the molecule `OC(c1cc(-c2ccc(Cl)cc2)nc2ccccc12)C1CCCCN1` (stereo unspecified), the NAD/ADPR ratio is 3.

Turning to `O=C(O)C(Cc1cn[nH]n1)=NO`, the NAD/ADPR ratio was 3.

As to `Cn1c(=O)c2c(nc(N3CCOCC3)n2C)n(C)c1=O`, the NAD/ADPR ratio is 3.

For `S=c1cn[nH]c2ccccc12`, the NAD/ADPR ratio was 3.

For `NC(=O)N/N=C1\CC2CC1C1C=CCC21` (stereo unspecified), the NAD/ADPR ratio is 3.

`NC(N)=NC(=S)Nc1ccc(Cl)cc1`: the NAD/ADPR ratio was 3.

For `O=C(O)C(Cc1ccccc1N(CCO)CCO)N1C(=O)c2ccccc2C1=O` (stereo unspecified), the NAD/ADPR ratio was 3.

In the case of `O=C1NC(=O)N2CCSC2(Cc2ccccc2)N1` (stereo unspecified), the NAD/ADPR ratio was 3.

Consider `Cn1c(=O)c2[nH]c(CCCc3ccc([N+](=O)[O-])cc3)nc2n(C)c1=O`, for which the NAD/ADPR ratio was 3.

As for `Cn1c(=O)c2[nH]c(COc3ccc(C(C)(C)C)cc3)nc2n(C)c1=O`, the NAD/ADPR ratio was 3.

`CCCc1cc(=O)oc2c3c(c4c(c12)OC(C)(C)C=C4)OC(C)C(C)C3O` (stereo unspecified): the NAD/ADPR ratio was 3.

For the molecule `c1ccc2c(c1)Oc1cccc3cccc-2c13`, the NAD/ADPR ratio was 3.

Take `Nc1nc(Cl)cc(Nc2ccccc2Cl)n1`: the NAD/ADPR ratio is 3.

Regarding `CC1(C)CCCC2(C)C(OCCO)=CC(=O)C=C12` (stereo unspecified), the NAD/ADPR ratio was 3.

Turning to `COc1cc(CCC(=O)O)on1`, the NAD/ADPR ratio was 3.

For the molecule `CSc1cccc(NC(=O)Nc2nc3c(C)cccc3s2)c1`, the NAD/ADPR ratio is 3.

As for `C#CCOCC1CN(c2ccccc2)C(=O)O1` (stereo unspecified), the NAD/ADPR ratio is 3.

As to `CCOc1ccc(NC(=O)N(O)C2(C#N)CCCCC2)cc1`, the NAD/ADPR ratio was 3.

Take `COc1cc(/C=N/Nc2nc3c([nH]2)c(=O)n(C)c(=O)n3C)ccc1O`: the NAD/ADPR ratio was 3.
